Screens (PubChem BioAssay)
Shown are actives, neighbours in structure and some others; about 2.3% of the full set was active somewhere.
TRPV1 potentiator – human TRPV1 potentiation. AID 540277. 0.02% of 320,000 active. TRPV1-expressing cells, Fluo-8 calcium influx, capsaicin EC20 potentiation. potentiation, % at 8.33 µM. Q8NER1; in the data active = potentiation above about 80%; inconclusive = between about 30% and that limit; also: 0% is about no effect
Target sequence (Q8NER1 whole entry, looked up): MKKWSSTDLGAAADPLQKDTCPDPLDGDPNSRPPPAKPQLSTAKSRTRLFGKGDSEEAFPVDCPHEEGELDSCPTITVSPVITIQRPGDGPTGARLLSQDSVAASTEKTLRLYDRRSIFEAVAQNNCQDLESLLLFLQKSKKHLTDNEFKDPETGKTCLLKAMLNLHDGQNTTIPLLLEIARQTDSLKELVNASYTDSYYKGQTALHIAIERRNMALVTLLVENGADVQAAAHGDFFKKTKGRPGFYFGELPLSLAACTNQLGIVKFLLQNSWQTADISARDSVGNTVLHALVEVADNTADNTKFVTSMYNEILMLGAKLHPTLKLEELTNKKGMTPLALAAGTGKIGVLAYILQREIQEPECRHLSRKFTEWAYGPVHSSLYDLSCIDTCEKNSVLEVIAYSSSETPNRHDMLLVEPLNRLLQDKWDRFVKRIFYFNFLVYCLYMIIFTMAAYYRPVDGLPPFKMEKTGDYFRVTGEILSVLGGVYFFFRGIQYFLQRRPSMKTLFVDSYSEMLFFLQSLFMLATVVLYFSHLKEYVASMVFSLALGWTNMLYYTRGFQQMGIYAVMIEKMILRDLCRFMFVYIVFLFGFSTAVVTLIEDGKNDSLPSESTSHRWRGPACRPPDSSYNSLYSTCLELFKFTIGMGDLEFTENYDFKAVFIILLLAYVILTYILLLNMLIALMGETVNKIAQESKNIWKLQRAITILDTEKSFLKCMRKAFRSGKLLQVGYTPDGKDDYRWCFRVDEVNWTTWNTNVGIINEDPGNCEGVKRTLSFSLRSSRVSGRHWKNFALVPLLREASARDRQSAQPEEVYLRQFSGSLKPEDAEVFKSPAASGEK
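Fluo-8 calcium influx in TRPV1-expressing cells, kinetic read (ex 480/em 520 nm). Compound added and read 3 min for agonist activity, followed by capsaicin at EC20 final and 2 min further read for enhancement.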
ELG1 repair inh – ELG1-dependent DNA repair inhibition; HEK293T ELG1-luciferase reporter, luminescence, 16 h; DNA damage induced by 5-fluorouridine; Potency, µM (titrated, usually from 46.1 µM), without a hit: at the top dose activity change, negative = inhibition, actives largely listed as inhibitors; 2.3% of 330,000 active; also: potency is read from the fitted curve at half-maximal effect; % is scaled to controls: 0 for no effect and ±100 for the full control effect; nearly all actives have a fitted effect of over 55% in size
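5-Fluorouridine DNA damage + compound/DMSO, 2,000 cells/well, 16 h, 37 °C/5% CO2. ONE-Glo, 30 min RT, luminescence. Readout = decrease in reporter signal.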
Giardia kill – Giardia lamblia killing. 0.15% of 340,000 active. Giardia lamblia trophozoite viability. activity change, % at 7.66 µM, hits read low; in the data active = activity change below about -80%; inconclusive = between about -30% and that limit;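 also: parasites exposed to compound for two days anaerobically before the ATP read; % is scaled to controls: 0 for no effect and ±100 for the full control effect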
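Each well holds 100 Giardia trophozoites and compound. After two days (48 hrs) at 37 deg C in anaerobic conditions, ATP is quantified by luminescence.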
TRPV1 ag – activates the human vanilloid receptor TRPV1; AID 540275; Q8NER1; activation, % at 8.33 µM; TRPV1-expressing cells, Fluo-8 calcium influx, agonist mode; 0.19% of 320,000 active; in the data active = activation above about 80%; inconclusive = between about 30% and that limit; also: 0% is about no effect
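TRPV1-expressing cells were cultured overnight at 35.5C and loaded with Fluo-8 calcium dye for 40 to 90 min at room temperature. After a 10 s baseline, compound was added and calcium influx was read kinetically for 3 min (ex 480/em 520 nm).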
FUS suppressor – suppressors of FUS proteinopathy in yeast | S. cerevisiae FUS-expressing, growth rescue, OD600, 24 h | Potency, µM (series often up to 76.6 µM), usual class: activators | 0.24% of 390,000 active;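 also: potency is read from the fitted curve at half-maximal effect; plate controls were DMSO vehicle for no effect and reference control for full effect; nearly all actives have a fitted effect of over 55% in size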
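Yeast expressing FUS under galactose induction, OD 0.005 in 2% galactose medium; compounds in a dilution series, 24 h at 30C. Growth rescue by absorbance at 600 nm; CP55940 positive control, DMSO negative.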
The depositor's hits bear a star; i = inactive; ? = inconclusive; . = no result shown. Unless noted, calls follow the shape of the dose curve; as a rule, active = well fitted curve in the direction sought with a large enough effect; inconclusive = small, poorly fitted or top-dose-only effect, or another doubt; inactive = no such curve, though single readings can be large; an effect the other way counts as inactive or inconclusive.

SMILES	TRPV1 potentiator	ELG1 repair inh	Giardia kill	TRPV1 ag	FUS suppressor
O=C(Cn1cc(S(=O)(=O)Cc2ccc(F)cc2)c2ccccc21)NCc1ccccc1	.	.	.	.	i
Cn1c(SCC(=O)Nc2ccc3nc(SCC(=O)N4CCCC4)sc3c2)nnc1-c1ccccc1	11.6	20.6µM*	-8.4	-3.7	i
COCCCNC1=C(Cl)C(=O)c2ccccc2C1=O	9.3	?	-5.5	-1.4	i
Cc1ccc(-n2nc3c(N4CCC(C(=O)NCc5cccc(F)c5)CC4)nnc(C)c3c2C)cc1	-16.1	16.4µM*	?	?	i
CC(C)(C)c1nnc(NC(=O)C2CCN(C(=O)c3ccccc3)CC2)s1	.	.	-25.1	.	.
COc1cccc(N2CCN(c3ncnc4onc(-c5ccc(F)cc5)c34)CC2)c1	.	.	.	.	i
Cc1ccc2c(c1)C(c1ccccc1)N(C(=O)c1ccccc1)CC(=O)N2 (configuration not stated)	-3.1	-9.0%	12.6	10.0	i
CCCCCC(=O)NC(NC(=S)N1CCOCC1)C(Cl)(Cl)Cl (configuration not stated)	-8.2	-10.9%	-8.7	83.1*	i
O=C(CC1CCCC1)N1CCCC(Nc2cccc(F)c2)C1 (configuration not stated)	-11.3	-14.9%	4.8	83.7*	i
COc1ccc(-n2c(=O)c3sc4ccccc4c3n(CC(=O)Nc3ccccc3F)c2=O)cc1	.	.	.	.	i
Cc1ccc(Cn2c(SCc3ccc(C(=O)N4CCCCC4)cc3)nc3ccncc32)cc1	.	.	.	.	i
COc1ccc(N/C=C(\C#N)c2nc3ccccc3n2C)c(OC)c1	14.2	25.9µM*	-2.4	2.9	?
O=C(NCCCc1ccccc1)c1ccc(F)cc1	-27.9	?	5.9	87.6*	i
COc1ccccc1N1CCN(S(=O)(=O)CCNC(=O)CC2CCCCC2)CC1	6.1	11.6µM*	11.3	-2.2	i
O=C(Nc1nc2ccc(S(=O)(=O)N3CCCC3)cc2s1)c1ccccn1	2.7	20.6µM*	-20.0	3.4	i
CCCOc1ccc(CN(C(=O)c2nc(SC(C)C)ncc2Cl)C2CCS(=O)(=O)C2)cc1 (configuration not stated)	.	.	.	.	35.5µM*
O=C(Cn1ncc2c1-c1ccccc1OC2)N1CCN(Cc2ccc3c(c2)OCO3)CC1	-0.7	23.1µM*	-21.5	19.3	i
CCc1nnc(NC(=O)c2nn(-c3ccccc3)nc2C)s1	10.9	-25.4%	-25.9	8.5	i
CCCCCn1c(=O)c(-c2nc3ccccc3[nH]2)c(O)c2ccccc21	-11.2	7.3µM*	7.5	1.3	i
C=CCn1c(SCc2c(C)noc2C)nc2sc3c(c2c1=O)CCCC3	-12.9	18.4µM*	6.1	?	i
CC(C)NC(=O)Nc1cccc2c1O[C@H](CN(C)C(=O)NC1CCCCC1)[C@@H](C)CN([C@H](C)CO)C2=O	.	-3.4%	52.8	.	i
Cn1nnnc1Sc1ncnc2scc(-c3ccc4c(c3)OCO4)c12	.	-21.8%	-13.1	.	i
O=C(NCC(c1cccnc1)N1CCc2ccccc2C1)C(=O)Nc1ccc(Cl)cc1 (configuration not stated)	.	.	.	.	i
N#CC1=C(N)N2C(=C(C#N)C1c1ccc(Br)cc1)Nc1ccccc12 (configuration not stated)	-6.4	2.91µM*	-7.6	0.3	i
Cc1cc(C)n(-c2ccc(C(=O)Nc3ccc(C)c(S(=O)(=O)N(C)C)c3)cc2)n1	2.3	18.4µM*	7.8	-5.7	i
SMILES	TRPV1 potentiator	ELG1 repair inh	Giardia kill	TRPV1 ag	FUS suppressor
O=C(Nc1ccc(N2CCN(C(=O)c3ccc(Cl)cc3)CC2)cc1)c1ccc([N+](=O)[O-])o1	6.0	?	-86.8*	5.4	i
CC(C)(C)c1ccc(/C=C/C(=O)Nc2cccnc2)cc1	-19.5	?	-4.1	101.4*	i
Cc1nc(Cl)sc1C(=O)Nc1ccc(C(C)(C)C)cc1	-2.3	?	0.8	80.1*	i
COc1ccccc1NC(=O)C1=C(C)Nc2nc(SCc3ccccc3)nn2C1c1cccc(O)c1 (configuration not stated)	.	.	.	.	i
COc1ccc(OC)c(-c2csc(-c3c(N)c(C(=O)c4ccc(Cl)cc4)n4ccccc34)n2)c1	.	.	.	.	i
O=C(c1ccc(Cn2c(=S)[nH]c3ccccc3c2=O)cc1)N1CCN(c2ccccn2)CC1	0.0	10.3µM*	-18.6	-2.3	i
Cc1ccccc1NC(=O)c1sc2nc3c(c(-c4ccco4)c2c1N)CCC3	2.4	23.1µM*	-3.8	-2.6	i
C=C(CCC(=O)c1ccccc1)C(=O)c1ccccc1	-13.6	-29.7%	6.9	16.7	i
COc1ccc(/C=C/c2nc(C#N)c(N3CCC(C(N)=O)CC3)o2)cc1OC	.	.	.	.	i
Fc1ccc(Nc2ncnc3sc4c(c23)CCC4)cc1	6.9	-13.7%	-26.6	80.6*	i
Cc1ccccc1NC(=O)CSc1nc(N)c(C#N)c(-c2cccs2)c1C#N	-17.2	-24.7%	3.2	0.0	i
O=C(NCCc1ccccc1)c1ccc2c(c1)CCN2S(=O)(=O)c1ccc(Cl)cc1	.	.	.	.	i
CC(=O)c1csc(CS(=O)(=O)c2ccccn2)n1	4.0	0.0%	-20.5	-3.9	i
COC(=O)c1cccc(NC(=O)CSc2nnc(COc3ccc(C#N)cc3)n2-c2ccccc2)c1	-2.9	?	-22.4	-0.7	i
COC(=O)c1ccc(COc2ccccc2/C=C(\C#N)C(=O)Nc2c(C)cccc2C)cc1	20.6	25.9µM*	22.8	8.4	i
COc1ccc(OC)c(NC(=O)CSc2ccnc(=O)[nH]2)c1	.	.	.	.	i
N#CC1=C(N)NC(SCC(=O)Nc2ccc(Br)cc2)=C(C#N)C12CCCCC2	6.2	23.1µM*	-3.7	6.2	?
CC(=O)Nc1ccc(-c2csc(NC(=O)CCCc3cccs3)n2)cc1	13.2	18.4µM*	6.5	10.6	i
COc1ccc(C(=O)CN2CCN(S(=O)(=O)c3ccc(C(C)C)cc3)CC2)cc1	.	.	.	.	i
CC(=O)c1ccc(NC(=O)c2ccc3nc(-c4ccco4)c(-c4ccco4)nc3c2)cc1	14.4	?	1.1	-2.6	?
Cc1ccccc1Cn1c2ccccc2c2cnn(CC(=O)NCCc3ccc(Cl)cc3)c(=O)c21	.	.	.	.	i
COc1ccccc1CNS(=O)(=O)c1c(C)nc2sc(C)cn2c1=O	.	.	.	.	i
CCn1c(=O)n(CC)c2cc(N3CCCC3)c(NC(=O)c3ccc(OC)c(Br)c3)cc21	-1.9	11.6µM*	20.2	14.2	i
